This note sets out measurements from PubChem BioAssay (NCI).

This is part of a sample that, as a whole, favours compounds with a hit. Of some 83,000 tested, about 20% had one in any assay.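 48-hour exposure, single concentration, 96-well plates; percent growth endpoint where 0 means no net growth. Active: below 10.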 Calls of active or inactive are those of the source.

In one test the test system is MDA-MB-435 melanoma. In words: NCI-60 one-dose screen, 48 h (100 = growth as untreated, 0 = no growth, -100 = all killed). Conditions: 10 µM.
Consider `COc1ccc([C@H]2[C@H](C(=O)Nc3cccnc3)c3ccccc3C(=O)N2c2ccccc2)cc1`, for which the growth is 99.1% (inactive). Same read-out and setting: with `COc1ccc(/C=C2\CCCC3C2=Nc2ccccc2NC3c2ccc(OC)cc2)cc1` (stereo unspecified) the figure was 13.8% (inactive).

Regarding `O=S(=O)(NCCCNc1nccc(-c2cn(-c3ccccc3)nc2-c2ccc(Cl)c(O)c2)n1)c1ccccc1`, the growth is 68.7% (inactive).

Another test relates to SW-620 colon. The test is described as above. Conditions: 10 µM.
As to `Nc1ccc(-c2cccs2)cc1NC(=O)c1ccc(CCCC(=O)Nc2ccc(C3CC3N)cc2)cc1` (stereo unspecified), the growth is 23.7% (inactive). For the compound `CCCc1cn(CC(=O)Nc2nc3ccccc3s2)nn1`, the growth was 99.9% (inactive). Still for that read-out and setting: with `O=C(CCCCCCC(=O)Nc1ccccc1)NO` the figure was -25.7% (active). Regarding `O=[N+]([O-])c1ccc(/C(=C/c2ccccc2)[n+]2ccccc2)cc1`, the growth was 103% (inactive).

Turning to `Oc1cccc(-c2nc3sccn3c2-c2ccncn2)c1`, the growth is 108% (inactive). On the same count and under the same terms, with `COc1ccc(/C(=N\N)C(=O)c2ccccc2)cc1` (tested in a mixture with another compound) the figure was 107% (inactive). The same measure, in the same setting: under `COc1ccc(C(=O)N/N=C/c2cc(C(F)(F)F)ccc2Cl)cc1` stands 98.8% (inactive); under `OCC1OC2C(NC(=S)N2c2ccccc2)C(O)C1O` (stereo unspecified), 98.4% (inactive); under `COc1cc2cc(Oc3ccc(NC(=O)Nc4cccc(C(F)(F)F)c4)cc3)c(C)nc2cc1OC`, 17.5% (inactive). Same read-out and setting: under `Cc1c2c[n+](C(C)C)ccc2c(C)c2c1[nH]c1ccccc12` stands 22% (inactive); under `CC(=O)Nc1ccc(S(=O)(=O)c2ccnc3cc(Cl)ccc23)cc1`, 81.8% (inactive); under `CS(=O)(=O)c1nccc(-c2c(-c3cccc(OCCN4CCOCC4)c3)nc3sccn23)n1`, 97.7% (inactive).

With `COc1ccc(Cc2cnc(N)nc2N)cc1OC`, the growth was 98.7% (inactive). Same read-out and setting: with `C=CCN(CC=C)C(=O)[C@H](CC)[C@@H]1CC[C@@H](C)[C@@H]([C@H](C)[C@@H](O)[C@@H](C)C(=O)[C@H](CC)C2O[C@]3(C=CC(=O)[C@]4(CC[C@@](C)([C@H]5CC[C@](O)(CC)[C@H](C)O5)O4)O3)[C@H](C)C[C@@H]2C)O1` (stereo partly specified) the figure was 24.8% (inactive).

Take `O=C1c2c(c(=O)[nH]c3ccccc23)CCN1Cc1ccccc1`: the growth is 105% (inactive). On the same count and under the same terms, with `COc1ccccc1-n1c(-c2csc(NC(C)=O)n2)n[nH]c1=S` the figure was 105% (inactive); with `Cc1ccc(NCCN(C)CC(C)O)c2c(=O)c3ccccc3sc12` (stereo unspecified), 23.6% (inactive). The same measure, in the same setting: under `CCNCC(=O)Nc1ccc(C(=O)OCC)cc1` stands 97.2% (inactive); under `COC(=O)C1OC1c1cc([N+](=O)[O-])ccc1OC` (stereo unspecified), 107% (inactive); under `O=C1c2ccccc2C(=O)c2c1ccc1c(=O)n(-c3ccccc3C(F)(F)F)nnc21`, 11.4% (inactive). Regarding `Nc1ccccc1NC(=O)c1ccc(CCCC(=O)Nc2ccc(C3CC3N)cc2)cc1` (stereo unspecified), the growth is 14.9% (inactive). Take `C=CCn1c(SCC(=O)Nc2ccc(C(=O)/C=C/c3ccc(OC)cc3)cc2)nnc1-c1ccc(OC)c(OC)c1`: the growth was 97.2% (inactive).

In the case of `CN1C(C(=O)Nc2ccccn2)=C(O)c2sc(Cl)cc2S1(=O)=O`, the growth is 95.8% (inactive).

Consider `CC1/C=C/C=C/C=C/C=C/C=C/C=C/C=C/C(O[C@@H]2O[C@H](C)[C@H](O)[C@@H](O)[C@@H]2N)CC(O)C(C(=O)O)C(O)CC(=O)CC(O)CC(O)CC(O)CC(=O)CCCC(=O)CC(=O)OC1C(C)CC(C)C(O)CC(=O)c1ccc(N)cc1` (stereo partly specified), for which the growth was -95.3% (active).

In the case of `CCN(CC)CC(=O)N(CC)c1ccc(C)c(Cl)c1`, the growth is 97.3% (inactive).

Turning to `NC(CSC(c1ccccc1)(c1ccccc1)c1cccc2ccccc12)C(=O)O` (stereo unspecified), the growth was 97.8% (inactive).

Take `O=C(CCn1cnc2c(cc(-c3ccccc3)n2-c2ccccc2)c1=O)Nc1ccc(F)cc1`: the growth was 95.9% (inactive). The same measure, in the same setting: with `COc1ccc(C(=O)CC(CC(=O)c2ccc(OC)cc2)c2c(C)nn(-c3ccccc3)c2Cl)cc1` the figure was 102% (inactive); with `CCCN1CN2C(=O)N3CN(CCC)CN4C(=S)N(C1)C2C34` (stereo unspecified), 108% (inactive).

As for `NC1=NC(c2ccccc2)C2=C(N1)/C(=C/c1ccccc1)CCC2` (stereo unspecified), the growth was 72.8% (inactive). On the same count and under the same terms, with `C[C@]12CC[C@@H]3c4ccc(O)cc4CC[C@H]3[C@@H]1CC[C@@H]2NS(=O)(=O)c1ccc(C(F)(F)F)cc1` the figure was 69.7% (inactive). Still for that read-out and setting: with `OCC1OC(n2cnc3c(NCc4ccco4)ncnc32)C(O)C1O` (stereo unspecified) the figure was 18.8% (inactive); with `COc1cc(C2CC(c3cc(Cl)c(C)cc3O)=NN2c2ccc(S(N)(=O)=O)cc2)cc(OC)c1OC` (stereo unspecified), 18.8% (inactive).
